This assay is described as follows: cell-free HIV fusion peptide-binding blockers – biochemical, uHTS, fluorescence dequenching, primary screen (AID 1986). Particulars: 30 min, stronger effect = higher value.
The mark [1] stands for this setting: measured here: repeat confirmation average inhibition, at 18.6 µM.

About 890 (0.31%) of roughly 290,000 compounds were called active. Rule as the data show it: active = inhibition mostly above about 52% (no sharp cut-off); inactive = mostly below about 76%. The list comes from a sample in which actives are over-represented; it also holds similar structures and randomly drawn compounds.

The term inhibition denotes the drop in the measured response relative to a control, in per cent. As for `Cc1cc(C)c2c(c1)NC(C(=O)O)C1CC=CC21` (stereo not drawn), the inhibition (at 20 µM) is 60.2% (active).
Still for that read-out and setting: the value for `O=c1/c(=C\c2cccnc2)sc2nc3ccccc3n12` was -0.5% (inactive).
Consider `O=C(NC(=S)Nc1ccc2oc(=O)ccc2c1)c1ccccc1F`, for which the inhibition (at 20 µM) was -0.2% (inactive).
Still for that read-out and setting: the value for `CCN(CC)S(=O)(=O)c1ccc(O)c(C(=O)OCC(=O)Nc2ccc(OC(F)(F)F)cc2)c1` was -1.8% (inactive); that for `O=C(Cc1cccs1)N/N=C/C=C/c1ccco1` was 31.2% (inactive).
Regarding `O=C(O)CC(C(=O)O)N1C(=O)/C(=C/C=C/c2ccco2)SC1=S` (stereo not drawn), the inhibition by setting is: (at 20 µM) 65.6% (inactive); under setting [1], 23.1%.
With `COCC(C)n1c(SCC(=O)c2cc(C)n(C)c2C)nc2ccccc2c1=O` (stereo not drawn), the inhibition (at 20 µM) is 0.2% (inactive).
On the same count and under the same terms, with `COc1cc(/C=C2/SC(=S)N(Cc3ccccc3)C2=O)ccc1O` the figure was 6% (inactive); with `Cc1c(Cl)cccc1NC(=O)N1CCCC1`, 0.6% (inactive).
Same read-out and setting: with `CC(C)(C)/C(O)=C(/C#N)c1nc2ccccc2[nH]1` the figure was -1.6% (inactive); with `COC(=O)c1ccc(COc2ccccc2/C=N/Nc2cccc(C(=O)O)c2)cc1`, 37% (inactive).
Still for that read-out and setting: with `Cc1ccc2nc3c(c(Nc4cccc(O)c4)c2c1)CCC3` the figure was -1.7% (inactive).
On to `CCNC(=S)NS(=O)(=O)c1ccc(C)cc1`, for which, where the note is “at 20 µM”, the inhibition is -1.7% (inactive).
Still for that read-out and setting: the value for `Cc1ccc(N=C2NC(=O)/C(=C\c3cccs3)S2)cc1C` was 1.6% (inactive); that for `Cc1cc(C)c2nc(-c3ccccn3)cc(C(=O)Nc3ccc(S(=O)(=O)Nc4onc(C)c4C)cc3)c2c1` was 70.5% (active).
The same measure, in the same setting: the value for `O=C(Nc1ccncc1)Nc1ccc(F)c(Cl)c1` was 0.5% (inactive); that for `CC(C)Cc1nc(S(=O)(=O)c2ccc(Cl)cc2)c(N2CCOCC2)o1` was 1.2% (inactive); that for `COc1cc(/C=C2\SC(=Nc3ccc(F)cc3)N(c3ccc(F)cc3)C2=O)ccc1OCC(=O)O` was 35.3% (inactive).
With `O=C1/C(=C/C=C/c2ccccc2)Oc2c1ccc(O)c2CN1CCN(CCO)CC1`, the inhibition (at 20 µM) was 128% (inactive).
Turning to `CCOC(=O)c1c(-c2ccccc2)csc1NC(=O)/C(C#N)=C/c1ccc(O)c(OC)c1`, the inhibition by setting is: (at 20 µM) 78.2% (active); under setting [1], 53.4%.
Regarding `CCCCCCCCn1ccc(=N)cc1`, the inhibition (at 20 µM) was -1.2% (inactive).
The same measure, in the same setting: the value for `COc1ccccc1CN(C)C(=O)CNC(=O)c1cccc(Cl)c1` was 0.2% (inactive); that for `CN(c1ccccc1)c1ccc(/C=C(\CCC(=O)O)c2nc3ccccc3s2)cc1[N+](=O)[O-]` was 65% (active); that for `N#C/C(=C\c1ccco1)C(=O)Nc1cccc2ncccc12` was 1.5% (inactive).
Still for that read-out and setting: with `COc1ccc2c(Cl)c(C(=O)NN)sc2c1` the figure was 1.3% (inactive); with `CCOC(=O)N/N=C/c1ccc(OCCSc2ccc(Cl)cc2)c(OC)c1`, 6.5% (inactive).
As to `O=C(CNC(=O)c1ccccc1Br)N/N=C/c1cccnc1`, the inhibition (at 20 µM) was 0.5% (inactive).
The same measure, in the same setting: the value for `C(=C\c1ccco1)/C1=NN(c2ccccc2)C(c2ccco2)C1` (stereo not drawn) was 81.8% (active).
Take `O=C(O)C(Cc1ccccc1)N1C(=O)/C(=C/c2cccc3ccccc23)SC1=S` (stereo not drawn): the inhibition (at 20 µM) is 52.6% (active).
Still for that read-out and setting: the value for `COc1cc(/C=N/NC(=O)c2cccc(S(=O)(=O)N3CCCCC3)c2)cc(Br)c1O` was 1.7% (inactive); that for `Cc1ccc(N=Cc2cccc(O)c2O)c(C)c1` was -1.8% (inactive); that for `O=C(OCc1c(Cl)cccc1Cl)c1cccnc1` was -1.3% (inactive).
Same read-out and setting: with `Cc1ccc(Sc2ccc(/C=C3/C(=O)NN(c4ccccc4)C3=O)o2)cc1` the figure was 9.4% (inactive); with `COc1cc(/C=N/NC(=S)NCCN2CCOCC2)cc(OC)c1OC`, -0.8% (inactive).
Still for that read-out and setting: with `O=C1OC(/C=C/c2ccc(Cl)cc2Cl)=NC/1=C\c1cccs1` the figure was 54.2% (active); with `O=C(Nc1nc(-c2ccccc2)cs1)c1ccccc1F`, 0% (inactive).
`COc1ccc(S(=O)(=O)/N=C2/NC(=O)/C(=C/c3ccco3)S2)cc1`: the inhibition is 70.3% (inactive) (at 20 µM) and 9.9% under setting [1].
On to `COC(=O)CN1C(=S)N(c2ccc(OC)cc2)C(=O)/C1=C/c1ccc(OC)cc1`, for which the inhibition (at 20 µM) was -1.4% (inactive).
Take `COc1cc(/C=N/N=C2/NC(=O)C(CC(=O)O)S2)ccc1OCc1ccc(Cl)cc1` (stereo not drawn): where the note is “at 20 µM”, the inhibition was 51.8% (active).
For `O=C(CCCN1C(=O)/C(=C/c2ccccc2)SC1=S)Nc1ccc(C(=O)O)c(O)c1`, the inhibition (at 20 µM) is 60.7% (inactive) and the inhibition under setting [1] is 40.5%.
Take `O=C(NCc1cccs1)C1CC(=O)N(c2ccccc2)C1` (stereo not drawn): for the setting “at 20 µM”, the inhibition was -2.2% (inactive).
Same read-out and setting: with `COc1cc(OC)c(-c2c3cc(O)c(=O)cc-3oc3cc(O)c(O)cc23)cc1OC` the figure was 82.9% (active).
Take `COc1cccc(/C=N/NC(=O)c2oc3nc(-c4ccccc4)cc(-c4ccco4)c3c2N)c1`: the inhibition by setting is: (at 20 µM) 54.2% (active); under setting [1], 55.5%.
Take `COc1ccccc1CN1C(=S)SC(C)(C)C1NO` (stereo not drawn): under “at 20 µM”, the inhibition was -0.5% (inactive).
On the same count and under the same terms, the value for `Cc1ccccc1C(=O)Nc1ccc(S(=O)(=O)Nc2onc(C)c2C)cc1` was 0.8% (inactive).
Turning to `N#CCCN(/N=C/c1cccnc1)C1=NS(=O)(=O)c2ccccc21`, under “at 20 µM”, the inhibition is -1.4% (inactive).
Still for that read-out and setting: with `CCCCN1C(=O)/C(=C/C=C2\N(C)c3ccccc3C2(C)C)SC1=S` the figure was -0.3% (inactive).
With `Cc1sc2nc(C3CC3)nc(N3CCN(S(=O)(=O)c4ccc(F)cc4)CC3)c2c1C`, the inhibition (at 20 µM) was -0.3% (inactive).

The record behind these values is PubChem BioAssay AID1986 (Sanford-Burnham Center for Chemical Genomics, 2009).
